From PubChem BioAssay (EPA / NIEHS)
Activity calls are given as the source filed them. Rule for the calls: active = hit-call score of the fitted dose curve at least 0.9, where 1 is the maximum; inactive = score below 0.9.

What was measured:
[1] = ATG_E_Box_CIS: Attagene CIS-FACTORIAL HepG2 Assay for human Enhancer Box (E-box) (AID 2282936); conditions: HepG2 E-box cis-reporter transcription, actives raise or lower the signal
Method in brief: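 Transiently transfected HepG2, endogenous TF-driven reporters, 24 h dosing. Readout: RT-PCR plus capillary electrophoresis of fluorescent reporter fragments. Gain or loss of signal fitted bidirectionally against DMSO baseline.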

[2] = ATG_M_61_CIS: Attagene CIS-FACTORIAL HepG2 Assay for M61 Transcription Factor (Internal Marker) (AID 2282937); conditions: HepG2 Attagene CIS-FACTORIAL M61 internal marker reporter; actives raise or lower the signal
Method in brief: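 Human liver HepG2, transient MRTU transfection (cis promoter elements), 24 h compound. Total RNA → oligo(dT) RT → PCR → FAM label → HpaI → CE. Internal background marker; bidirectional fitting, DMSO = baseline.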

[3] = ATG_EGR_CIS: Attagene CIS-FACTORIAL HepG2 Assay for human Early Growth Response 1 (EGR1) (AID 2282938); conditions: HepG2 Attagene CIS-FACTORIAL EGR reporter mRNA; actives raise or lower the signal
Method in brief: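 Transient transfection of human HepG2 with multiple cis-regulated reporter units, chemical exposure 24 h, total RNA isolated. Reverse transcription, PCR, fluorescent labelling and capillary electrophoresis quantify reporter transcripts; activity fitted bidirectionally against DMSO.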

[4] = ATG_M_19_CIS: Attagene CIS-FACTORIAL HepG2 Assay for M19 Transcription Factor (Internal Marker) (AID 2282939); conditions: HepG2 Attagene CIS-FACTORIAL M19 internal marker reporter; actives raise or lower the signal
Method in brief: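 HepG2 cells transiently transfected with cis-regulated multiple reporter transcription units were dosed for 24 h; reporter mRNA was quantified by RT-PCR, 6-FAM primer-extension labelling, HpaI digestion and capillary electrophoresis, with bidirectional fitting against DMSO baseline.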

[5] = ATG_Ets_CIS: Attagene CIS-FACTORIAL HepG2 Assay for human Erythroblast Transformation Specific (ETS) (AID 2282941); conditions: HepG2 ETS cis-reporter transcription, actives raise or lower the signal
Method in brief: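 Cis-regulated reporter mRNA induction in HepG2 (transient transfection), 24 h exposure, RT-PCR plus capillary electrophoresis detection; DMSO serves as negative control and baseline.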

[6] = molecular target: Hepatocyte nuclear factor 3-beta (Homo sapiens) (UniProt Q9Y261); assay: ATG_FoxA2_CIS: Attagene CIS-FACTORIAL HepG2 Assay for human Forkhead box A2 (FOXA2) (AID 2282942); conditions: HepG2 cis-reporter transcription factor activity, 24 h; actives raise or lower the signal
Method in brief: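 Transient MRTU transfection of HepG2 liver cells; 24 h treatment; total RNA → oligo(dT) RT → PCR → FAM primer extension → HpaI cut → CE. Bidirectional fit vs DMSO.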

[7] = ATG_FoxO_CIS: Attagene CIS-FACTORIAL HepG2 Assay for human Forkhead box O (FoxO) (AID 2282943); conditions: HepG2 Attagene cis-reporter, FoxO element, mRNA; actives raise or lower the signal
Method in brief: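 Read-out: fluorescence of 6-FAM-labelled reporter cDNA fragments resolved by capillary electrophoresis. Transiently transfected HepG2 cells were dosed for 24 h; activity fitted in both directions relative to DMSO controls.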

[8] = ATG_GATA_CIS: Attagene CIS-FACTORIAL HepG2 Assay for human GATA Binding Protein (AID 2282944); conditions: HepG2 GATA cis-element reporter, Attagene multiplex mRNA; actives raise or lower the signal
Method in brief: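 HepG2 cells transiently transfected with multiplexed cis-element reporter units reflecting endogenous transcription factor activity; reporter mRNA measured after 24 h dosing by RT-PCR, 6-FAM labeling, HpaI digestion and capillary electrophoresis. Bidirectional fitting versus DMSO baseline.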

[9] = ATG_GLI_CIS: Attagene CIS-FACTORIAL HepG2 Assay for human Zinc Finger Protein GLI1 (AID 2282945); conditions: HepG2, Attagene cis-factorial reporter mRNA, GLI element; actives raise or lower the signal
Method in brief: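 Transiently transfected HepG2 cells report endogenous transcription factor activity via cis-element-driven reporter units. After 24 h compound exposure, reporter mRNA was measured by RT-PCR with capillary electrophoresis; bidirectional fitting against DMSO baseline.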

[10] = ATG_GRE_CIS: Attagene CIS-FACTORIAL HepG2 Assay for human Glucocorticoid Response Elements (GRE) (AID 2282947); conditions: HepG2 GRE cis-reporter, Attagene multiplex mRNA; actives raise or lower the signal
Method in brief: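 Read-out: fluorescent reporter-transcript fragments separated by capillary electrophoresis after RT-PCR. Transiently transfected HepG2 cells carrying cis-element-driven reporter units were dosed for 24 h; gain or loss of signal fitted against DMSO control.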

[11] = ATG_ISRE_CIS: Attagene CIS-FACTORIAL HepG2 Assay for human Interferon Regulatory Factor 1 (IRF1) binding to an Interferon-Stimulated Response Element (ISRE) (AID 2282948); conditions: HepG2 ISRE cis-reporter (Attagene), mRNA transcription readout; actives raise or lower the signal
Method in brief: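 Multiplexed mRNA reporter readout in human liver HepG2 cells: cis-element-driven reporters transfected, compound added for 24 h, transcripts amplified, fluorescently labelled and sized by capillary electrophoresis; curve fitting bidirectional against DMSO.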

[12] = ATG_M_32_CIS: Attagene CIS-FACTORIAL HepG2 Assay for M32 Transcription Factor (Internal Marker) (AID 2282949); conditions: HepG2 Attagene cis-factorial M32 reporter, mRNA; actives raise or lower the signal;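 note: background control marker of the multiplexed CIS panel rather than a real target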
Method in brief: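 Transient MRTU transfection of HepG2; 24 h compound treatment; TriZol RNA, oligo(dT) RT, reporter PCR, 6-FAM primer extension, HpaI cut, CE. Gain/loss of signal vs DMSO.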

[13] = ATG_M_06_CIS: Attagene CIS-FACTORIAL HepG2 Assay for M06 Transcription Factor (Internal Marker) (AID 2282950); conditions: HepG2 Attagene CIS-FACTORIAL M06 internal marker reporter; actives raise or lower the signal
Method in brief: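 HepG2 cells transiently transfected with cis-regulated multiple reporter transcription units were exposed to chemical for 24 h; reporter mRNA was quantified by RT-PCR, 6-FAM primer labelling, HpaI digestion and capillary electrophoresis, fitted bidirectionally against DMSO.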

[14] = molecular target: Hypoxia-inducible factor 1-alpha (Homo sapiens) (UniProt Q16665); assay: ATG_HIF1a_CIS: Attagene CIS-FACTORIAL HepG2 Assay for human Hypoxia Inducible Factor 1 (HIF1A) (AID 2282951); conditions: HepG2 Attagene cis-factorial HIF1a reporter transcription; actives raise or lower the signal
Method in brief: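 Transient MRTU transfection of human HepG2 liver cells, 24 h compound treatment, then total RNA isolation, oligo(dT) reverse transcription, PCR amplification, fluorescent labelling and capillary electrophoresis of reporter fragments. Gain or loss relative to DMSO.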

[15] = molecular target: Hepatocyte nuclear factor 6 (Homo sapiens) (UniProt Q9UBC0); assay: ATG_HNF6_CIS: Attagene CIS-FACTORIAL HepG2 Assay for human Hepatocyte Nuclear Factor 6 (HNF6) (AID 2282952); conditions: HepG2 Attagene cis-factorial HNF6 reporter transcription; actives raise or lower the signal
Method in brief: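 Twenty-four-hour chemical treatment of reporter-transfected HepG2 cells precedes RNA isolation, DNase-treated reverse transcription and PCR of reporter sequences. Labelled fragments are sized by capillary electrophoresis and fitted bidirectionally versus DMSO.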

[16] = molecular target: Heat shock factor protein 1 (Homo sapiens) (UniProt Q00613); assay: ATG_HSE_CIS: Attagene CIS-FACTORIAL HepG2 Assay for human Heat Shock Transcription Factor 1 (HSE) (AID 2282953); conditions: HepG2 HSE cis-reporter, Attagene RNA transcription; actives raise or lower the signal
Method in brief: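 HepG2 cells transiently transfected with multiple reporter transcription units under cis-regulatory promoter control, measuring endogenous transcription factor activity. After 24 h chemical exposure, reporter mRNA quantified by RT-PCR, fluorescent labelling, HpaI digestion and capillary electrophoresis; bidirectional fit versus DMSO.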

[17] = ATG_MRE_CIS: Attagene CIS-FACTORIAL HepG2 Assay for human Metal Responsive Element (MRE) (AID 2282954); conditions: HepG2 MRE cis-reporter transcription, Attagene multiplex; actives raise or lower the signal
Method in brief: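 RT-PCR/capillary electrophoresis readout of reporter mRNA, 24 h post-dosing, in HepG2 cells transfected with multiplexed cis-regulated reporter constructs. Gain or loss of signal fitted bidirectionally against DMSO baseline.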

[18] = ATG_PBREM_CIS: Attagene CIS-FACTORIAL HepG2 Assay for human Phenobarbital-responsive Enhancer Module (PBREM) (AID 2282955); conditions: HepG2 PBREM cis-reporter, Attagene multiplexed transcription; actives raise or lower the signal
Method in brief: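 Endogenous transcription factors in human liver HepG2 cells drive a PBREM cis-element reporter, whose transcript level after 24 h treatment is quantified by RT-PCR with capillary electrophoresis; activity fitted in both directions against DMSO.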

[19] = molecular target: Paired box protein Pax-6 (Homo sapiens) (UniProt P26367); assay: ATG_Pax6_CIS: Attagene CIS-FACTORIAL HepG2 Assay for human Paired Box 6 (PAX6) (AID 2282956); conditions: HepG2 CIS-FACTORIAL PAX6 reporter transcription, RNA readout; actives raise or lower the signal
Method in brief: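 Fluorescent RT-PCR products separated by capillary electrophoresis report PAX6-linked promoter mRNA in HepG2 cells 24 h post-dose. Curves fitted bidirectionally, DMSO as negative control.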

Measured: AC50

Chain of Hypoxia-inducible factor 1-alpha (Homo sapiens) (Q16665 whole entry, looked up, the tested form may be a part): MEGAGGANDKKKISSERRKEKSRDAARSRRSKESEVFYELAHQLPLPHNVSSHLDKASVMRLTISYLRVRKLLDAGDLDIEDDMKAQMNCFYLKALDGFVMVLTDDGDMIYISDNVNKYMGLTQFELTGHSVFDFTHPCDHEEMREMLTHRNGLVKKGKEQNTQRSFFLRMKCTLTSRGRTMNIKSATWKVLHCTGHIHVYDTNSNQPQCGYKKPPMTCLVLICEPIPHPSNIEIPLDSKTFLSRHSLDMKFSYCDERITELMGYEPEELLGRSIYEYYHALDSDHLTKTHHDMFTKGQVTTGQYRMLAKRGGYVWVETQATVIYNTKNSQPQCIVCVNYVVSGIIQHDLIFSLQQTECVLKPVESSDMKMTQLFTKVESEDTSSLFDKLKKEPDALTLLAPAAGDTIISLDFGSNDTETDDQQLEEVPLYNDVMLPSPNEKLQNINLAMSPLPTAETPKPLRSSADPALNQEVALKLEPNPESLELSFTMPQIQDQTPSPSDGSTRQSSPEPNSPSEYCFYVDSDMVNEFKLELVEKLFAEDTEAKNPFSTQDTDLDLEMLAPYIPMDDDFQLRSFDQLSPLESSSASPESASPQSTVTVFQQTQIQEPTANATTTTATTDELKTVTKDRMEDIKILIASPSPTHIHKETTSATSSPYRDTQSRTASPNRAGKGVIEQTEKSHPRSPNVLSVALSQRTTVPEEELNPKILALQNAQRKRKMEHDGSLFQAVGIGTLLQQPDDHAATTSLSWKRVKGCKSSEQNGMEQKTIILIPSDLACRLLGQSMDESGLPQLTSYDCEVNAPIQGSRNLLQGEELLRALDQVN
Chain of Hepatocyte nuclear factor 3-beta (Homo sapiens) (Q9Y261 whole entry, looked up): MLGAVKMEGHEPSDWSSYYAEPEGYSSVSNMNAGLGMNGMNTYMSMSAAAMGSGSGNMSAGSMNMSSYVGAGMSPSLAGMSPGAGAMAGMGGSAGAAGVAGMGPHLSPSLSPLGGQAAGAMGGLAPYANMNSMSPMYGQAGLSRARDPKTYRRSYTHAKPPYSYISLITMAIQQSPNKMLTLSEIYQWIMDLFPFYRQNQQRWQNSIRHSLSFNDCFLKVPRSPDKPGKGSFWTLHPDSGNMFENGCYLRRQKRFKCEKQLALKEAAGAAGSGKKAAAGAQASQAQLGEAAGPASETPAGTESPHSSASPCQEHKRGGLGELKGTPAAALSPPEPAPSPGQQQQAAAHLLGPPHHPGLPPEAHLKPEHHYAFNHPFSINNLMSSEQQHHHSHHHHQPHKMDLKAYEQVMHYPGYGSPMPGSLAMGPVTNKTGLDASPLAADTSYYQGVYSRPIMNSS
Chain of Heat shock factor protein 1 (Homo sapiens) (Q00613 whole entry, looked up): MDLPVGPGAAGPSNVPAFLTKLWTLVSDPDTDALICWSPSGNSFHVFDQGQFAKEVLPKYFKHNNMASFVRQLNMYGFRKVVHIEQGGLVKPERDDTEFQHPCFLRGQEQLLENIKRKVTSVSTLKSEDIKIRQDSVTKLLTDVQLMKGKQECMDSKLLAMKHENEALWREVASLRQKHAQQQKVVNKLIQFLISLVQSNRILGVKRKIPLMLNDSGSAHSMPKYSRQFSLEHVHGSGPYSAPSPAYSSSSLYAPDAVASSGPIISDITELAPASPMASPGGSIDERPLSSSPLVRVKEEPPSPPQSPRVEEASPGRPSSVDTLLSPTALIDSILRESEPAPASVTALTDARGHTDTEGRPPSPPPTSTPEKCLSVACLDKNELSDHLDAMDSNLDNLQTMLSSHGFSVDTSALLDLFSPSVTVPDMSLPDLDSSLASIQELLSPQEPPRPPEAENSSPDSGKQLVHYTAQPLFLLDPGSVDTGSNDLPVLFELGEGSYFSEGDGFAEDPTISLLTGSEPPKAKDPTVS
Chain of Hepatocyte nuclear factor 6 (Homo sapiens) (Q9UBC0 whole entry, looked up, the tested form may be a part): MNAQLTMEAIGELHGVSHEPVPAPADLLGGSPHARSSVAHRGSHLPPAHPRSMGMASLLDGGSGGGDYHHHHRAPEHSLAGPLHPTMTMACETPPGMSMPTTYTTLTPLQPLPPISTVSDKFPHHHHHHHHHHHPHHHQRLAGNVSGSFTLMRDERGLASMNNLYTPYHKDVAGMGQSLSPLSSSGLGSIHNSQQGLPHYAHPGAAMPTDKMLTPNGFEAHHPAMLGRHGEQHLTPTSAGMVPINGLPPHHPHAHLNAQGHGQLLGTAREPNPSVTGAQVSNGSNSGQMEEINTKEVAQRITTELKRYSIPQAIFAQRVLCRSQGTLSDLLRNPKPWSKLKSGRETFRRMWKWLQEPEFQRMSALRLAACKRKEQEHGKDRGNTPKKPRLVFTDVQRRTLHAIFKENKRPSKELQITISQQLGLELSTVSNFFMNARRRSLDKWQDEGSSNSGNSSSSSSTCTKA
Chain of Paired box protein Pax-6 (Homo sapiens) (P26367 whole entry, looked up): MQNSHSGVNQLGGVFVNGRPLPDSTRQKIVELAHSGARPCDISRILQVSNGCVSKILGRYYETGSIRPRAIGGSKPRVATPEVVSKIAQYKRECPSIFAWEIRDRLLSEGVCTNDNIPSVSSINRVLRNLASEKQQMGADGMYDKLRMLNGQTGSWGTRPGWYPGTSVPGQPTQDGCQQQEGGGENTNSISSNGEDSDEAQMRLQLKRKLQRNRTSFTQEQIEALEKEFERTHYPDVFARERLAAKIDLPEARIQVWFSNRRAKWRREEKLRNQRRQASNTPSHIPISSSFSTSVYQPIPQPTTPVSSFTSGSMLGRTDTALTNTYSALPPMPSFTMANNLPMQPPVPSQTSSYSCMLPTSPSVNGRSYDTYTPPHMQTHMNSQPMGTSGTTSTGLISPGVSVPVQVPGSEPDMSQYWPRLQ

CC(C)CC(C)(O)C#CC(C)(O)CC(C)C (configuration not stated)
inactive: all assays above

CC(C)c1cccc(C(C)C)c1N1C(=O)c2ccc(O)cc2C1=O
active: [3] 66.8 µM | [4] 182 µM | [9] 126 µM | [11] 84.7 µM | [15] 124 µM | [17] 76.9 µM | [19] 76.9 µM
not listed: [16] | [18]
inactive: all other assays above

CCc1cc(SCc2sc(-c3ccc(C(F)(F)F)cc3)nc2CN2CCN(c3ccc(OC)cc3)CC2)ccc1OCC(=O)O
active: [1] 11 µM | [3] 15.8 µM | [11] 14 µM | [14] 15.3 µM | [16] 18.1 µM | [17] 8.53 µM | [18] 17 µM | [19] 17.5 µM
inactive: all other assays above

O=C(O)c1cc(N=Nc2ccc(S(=O)(=O)Nc3ccccn3)cc2)ccc1O
not listed: [14] | [16] | [18]
inactive: all other assays above

CC1=CC(=O)CC(C)(C)C1
not listed: [16] | [18]
inactive: all other assays above

CC1(C)C(=O)N(Br)C(=O)N1Br
inactive: all assays above
